# Assay results: article PMC4336329 (PLoS ONE, 2015)
# The campaign covered roughly 310,000 compounds. About 14,000 (4.5%) showed an effect of 50% or more. Effects have a minus sign here. The sample holds strong results, similar compounds and a random draw of the others, so the mix is not that of the screen.
# Target: human ether-à-go-go-related gene (hERG) potassium channel (human, UniProt Q12809)
# Test: primary screen, population patch clamp on CHO cells stably expressing hERG; higher = less effect of the substance
# 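Further: peak tail current of the secondary pulse compared with the same well before compound.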
# Chain of human ether-à-go-go-related gene (hERG) potassium channel (Q12809 whole entry, looked up): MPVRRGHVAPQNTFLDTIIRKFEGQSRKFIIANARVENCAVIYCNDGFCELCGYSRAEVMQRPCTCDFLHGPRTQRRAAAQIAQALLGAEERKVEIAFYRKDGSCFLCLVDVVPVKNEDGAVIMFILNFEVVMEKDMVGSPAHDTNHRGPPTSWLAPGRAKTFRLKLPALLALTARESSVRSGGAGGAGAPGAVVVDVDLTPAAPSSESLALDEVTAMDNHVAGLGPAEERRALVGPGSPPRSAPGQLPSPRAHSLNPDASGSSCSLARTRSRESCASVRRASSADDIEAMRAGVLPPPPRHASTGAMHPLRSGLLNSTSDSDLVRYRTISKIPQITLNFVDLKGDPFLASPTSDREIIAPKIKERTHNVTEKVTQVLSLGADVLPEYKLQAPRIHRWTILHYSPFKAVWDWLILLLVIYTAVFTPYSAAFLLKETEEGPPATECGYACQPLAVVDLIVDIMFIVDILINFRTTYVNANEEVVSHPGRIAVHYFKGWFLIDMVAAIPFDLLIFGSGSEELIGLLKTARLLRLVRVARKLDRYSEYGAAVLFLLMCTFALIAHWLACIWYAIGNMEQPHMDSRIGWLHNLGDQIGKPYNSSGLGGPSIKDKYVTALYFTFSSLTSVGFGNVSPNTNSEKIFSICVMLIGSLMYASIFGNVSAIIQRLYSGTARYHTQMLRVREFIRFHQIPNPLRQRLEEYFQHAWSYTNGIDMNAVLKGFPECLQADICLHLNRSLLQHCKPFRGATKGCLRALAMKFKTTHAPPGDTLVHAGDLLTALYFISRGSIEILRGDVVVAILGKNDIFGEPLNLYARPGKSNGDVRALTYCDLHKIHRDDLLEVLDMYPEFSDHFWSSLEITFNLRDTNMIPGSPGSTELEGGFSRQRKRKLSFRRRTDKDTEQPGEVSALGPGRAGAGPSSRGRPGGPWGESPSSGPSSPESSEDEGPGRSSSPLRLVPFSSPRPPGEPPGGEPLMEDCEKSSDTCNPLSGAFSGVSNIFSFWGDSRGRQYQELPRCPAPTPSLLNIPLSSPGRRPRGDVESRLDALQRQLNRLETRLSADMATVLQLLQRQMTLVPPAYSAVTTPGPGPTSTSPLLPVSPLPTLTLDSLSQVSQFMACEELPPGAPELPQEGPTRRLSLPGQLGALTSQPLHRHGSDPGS
row,SMILES,"hERG current change (%, negative = inhibition) at 10uM"
1,Cc1ccc(OCC(O)Cn2c(=N)n(Cc3ccccc3)c3ccccc32)cc1.Cl (stereo not shown),-81.6%
2,Cc1[nH]nc(Nc2ccc(O)cc2)c1[N+](=O)[O-],23.6%
3,CCOC(=O)C1CCN(CCC(=O)Nc2ccccc2Cl)CC1.Cl,-19.3%
4,COc1ccc(S(=O)(=O)N2CCC(C(=O)NCc3ccco3)CC2)cc1C,8.26%
5,CN1CCN(C(=O)CN(CCc2ccccc2)S(C)(=O)=O)CC1,11%
6,CCN(CCCCCCN)c1ccc2c(=O)[nH][nH]c(=O)c2c1,6.75%
7,Cc1noc(C)c1COc1ccc(C(=O)OCC(=O)N2CC(=O)Nc3ccccc32)cc1,4.54%
8,O=C(NCC1CCCN(Cc2cccc(OCCO)c2)C1)c1ccc(F)cc1 (stereo not shown),-16.3%
9,CC(C)(C)OC(=O)N1CCC[C@H]1c1nnc(SCc2c(F)cccc2Cl)o1,2.16%
10,COc1cccc(CN2CCNC(=O)C2CC(=O)NCCCn2ccnc2)c1 (stereo not shown),37.2%
11,CC(=O)c1ccc(N2CCN(C(=O)c3nn(C)c4c3CS(=O)(=O)c3ccccc3-4)CC2)cc1,-64.5%
12,CC(C)NCCOCCSc1ccc(Cl)cc1.O=C(O)C(=O)O,-30.2%
13,Clc1ccc(SCCOCCN2CCCCCC2)cc1.O=C(O)C(=O)O,-73.3%
14,C=CCC(=O)N1CCCC(CO)(Cc2ccc(F)cc2F)C1 (stereo not shown),0.892%
15,O=C(c1ccc(F)cc1)N1CCN(c2cnn(-c3ccccc3)c(=O)c2Cl)CC1,-48.6%
16,Cc1noc(C)c1COc1cccc(C(=O)Nc2ccc3c(c2)OCO3)c1,9.81%
17,CCOC(=O)C1CCCCN1C(=O)CCc1c(C)nc2ncnn2c1C (stereo not shown),1.42%
18,Cc1ccc(Cl)cc1N1CCN(CC(=O)Nc2ccc3[nH]c(=O)[nH]c3c2)CC1,11.1%
19,CC(C)Cn1c(N)c(C(=O)COC(=O)c2ccccc2Cl)c(=O)n(C)c1=O,-41.7%
20,COc1cc(NC(=O)CSc2nc(=O)n(CCN3CCOCC3)c3c2CCCC3)cc(OC)c1,-23.3%
21,O=S(=O)(c1ccc(Cl)cc1)c1nc(-c2ccccc2F)oc1NCCN1CCOCC1,-67%
22,CCOC(=O)C1(Cc2ccc(OC)cc2)CCN(C(=O)CCn2cccn2)CC1,-7.25%
23,CC12CCC(C(=O)Nc3nc4ccccc4s3)(OC1=O)C2(C)C (stereo not shown),2.26%
24,Cc1ccc(NC(=O)C2=C(C(=O)O)CCCC2)cc1F,7.33%
25,COC(=O)c1ccc(NC(=S)N(Cc2cccnc2)Cc2ccco2)cc1,-29.1%
26,O=C(CN1CCN(S(=O)(=O)c2ccc(F)c(Cl)c2)CC1)N1CCNC1=O,-1.79%
27,CCCCOCCCNC(=O)c1ccc(OC)cc1,-6.63%
28,COc1ccc(NC(=S)NCCC(c2ccccc2)c2ccccc2)c(OC)c1,2.53%

row,SMILES,"hERG current change (%, negative = inhibition) at 10uM"
1,CCCCC(=O)Nc1c(O)c2ccccc2[nH]c1=O,-0.31%
2,CCc1cc(=O)oc2cc(C)cc(OC(C)C(=O)NCc3cccnc3)c12 (stereo not shown),-32.9%
3,Cc1cccc(OCC(=O)N/N=C\c2cc3c(cc2[N+](=O)[O-])OCO3)c1C,-7.82%
4,CCOC(=O)C1(Cc2cccc(OC)c2)CCN(Cc2cccc(O)c2)CC1,-54.7%
5,COc1ccc(OCC(=O)OCC(=O)NCc2ccco2)cc1,-4.81%
6,O=C(N/C(=C/c1ccc(Br)cc1)C(=O)N1CCOCC1)c1ccc(Br)o1,-70.2%
7,O=C(c1ccc(Br)cc1)c1cc([N+](=O)[O-])ccc1N1CCOCC1,-30.7%
8,OCCC1CN(Cc2cccc3nonc23)CCN1C1CCCCC1 (stereo not shown),-5.74%
9,Cc1ccc(S(=O)(=O)N(C)c2ccc(OCC(=O)NCC3(N(C)C)CCCCC3)cc2)cc1,-73.5%
10,CC1(c2nnc(Cc3ccccc3)o2)CC(c2ccccc2F)=NO1 (stereo not shown),-12.6%
11,N#Cc1c(NC(=O)CSc2nnc(-c3ccncc3)n2CC2CCCO2)sc2c1CCCC2 (stereo not shown),-40.7%
12,CCOc1cc(C(=O)OCC(=O)N(C)c2ccccc2)cc(OCC)c1OCC,-17.6%
13,Cc1ccc(-c2noc(CCC(=O)NCc3ccccc3CN3CCOCC3)n2)cc1,-36.5%
14,O=C(ONC1=NCCCCC1)c1cccc([N+](=O)[O-])c1,0.994%
15,CC(C)(C)c1cc(NC(=O)c2ccc(OC3CCCC3)cc2)no1,14.2%
16,Cc1nn(-c2ccc(Cl)cc2)c(N)c1C(O)(CSc1nccn1C)C(F)(F)F (stereo not shown),-22.9%
17,O=C(c1cc(COc2c(F)cccc2F)on1)N1CCC(c2ccccc2F)C1 (stereo not shown),20.4%
18,COc1ccc(CN2CCN(CCCCOc3ccc(Cl)cc3)CC2)c(OC)c1OC.O=C(O)C(=O)O,-74.4%
19,Cc1cc(N/N=C/c2c(O)ccc3ccccc23)nc(-c2ccccc2O)n1,-3.98%
20,COCCN(CCOC)C(=O)c1cc2sc3ccccc3c2s1,-70.6%
21,COc1ccc(CCn2c(C)cc(C(=O)CSc3nnnn3C)c2C)cc1,0.08%
22,Clc1ccc(SCCN2CCNCC2)cc1.O=C(O)C(=O)O,-5.25%
23,CCOc1ccc(CN2CCC(C(=O)Nc3cccc(-c4ccn[nH]4)c3)CC2)cc1Cl,-62.3%
24,COc1ccc(C2C3=C(CCCC3=O)Nc3nc(SCc4ccc(C(=O)O)cc4)nn32)cc1OC (stereo not shown),-3.79%
25,CN(Cc1ccccc1)C(=O)COC(=O)c1cc([N+](=O)[O-])ccc1N1CCOCC1,-56.7%
26,Cc1ccc2c(C(=O)CN3CCCCC3)c(C)[nH]c2c1,-11.1%
27,CCOC(=O)c1ccc(NC(=O)CC2C(=O)N(c3ccccc3)C(=O)N2CCCOC)cc1 (stereo not shown),-4.49%
